Survival enhancement data for 89 molecules are collected here from PubChem BioAssay AID602274 (Sanford-Burnham Center for Chemical Genomics, 2012).

Structures are written as SMILES. About 160 (0.044%) of roughly 360,000 compounds were called active. Cut-off read from the data, not from the text of the source: active = survival enhancement above about 18%; inactive = the rest. Only a selection was taken, and actives are over-represented in it overall.

The nature of this test: compounds raising survival of dissociated human iPSCs – cell-based, ATPlite luminescence, primary screen (AID 602274).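 Note: cells exposed to compounds for 16 hours before the ATP read.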 The conditions noted are these: hiPSC single-cell survival, at 20 µM, hits give high values, 100% = ROCK inhibitor wells, 0% = DMSO.
Regarding `Cc1nc2ccc(N)nc2nc1C`, the survival enhancement was -2% (inactive). As for `CCOC(=O)c1ccn(-c2nc(-c3ccco3)cc(C(F)(F)F)n2)n1`, the survival enhancement is -0.8% (inactive). Next, `C1=C(N2CCOCC2)/C(=C/c2nc3ccccc3[nH]2)CC1`: 3.5% (inactive). Next, `CC(C)C[C@H](NC(=O)C1CCC(CNC(=O)[C@@H]2CCCN2C(=O)OC(C)(C)C)CC1)C(=O)O` (some centres undefined): 0.8% (inactive). Next, `CCCNc1c(N)c(=O)c1=O`: -0.6% (inactive); `CCOc1ncccc1C(=O)Nc1ccc2c(c1)OCCO2`: 0.1% (inactive); `Nc1[nH]c(=S)nc2nc(-c3ccccc3)c(-c3ccccc3)nc12`: -2% (inactive). Regarding `CN1C(=O)[C@H]2[C@@H](C3CC3)N3C(=O)CN(Cc4ccccc4)C(=O)[C@@]3(C)[C@H]2C1=O`, the survival enhancement was -2.2% (inactive). Then `CC1CCCCC1NC(=O)CCS(=O)(=O)c1cccc2nonc12` (centres undefined), with 1.2% (inactive); and `CC(C)CN(CC(C)C)CC(O)CN(c1ccccc1)S(=O)(=O)c1ccccc1[N+](=O)[O-]` (centres undefined), with -0.3% (inactive); and `COc1ccc(NC(=O)CC2C(=O)NC3CCCCC3N2C(=O)c2ccc(F)cc2)cc1` (centres undefined), with -0.2% (inactive).

Regarding `O=C(c1cccs1)N1C[C@H](n2cc(C3CC3)nn2)[C@@H](O)C[C@@H]1c1ccccc1`, the survival enhancement was -0.3% (inactive).

Consider `CC1(C)COC(c2cccn2Cc2ccccc2Cl)=N1`, for which the survival enhancement was 4.1% (inactive). Next, `O=S(=O)(/N=C(/Nc1ccccc1)c1ccccc1)c1cccs1`: 4% (inactive). Next, `O=C(O)c1ccc(-n2cccc2)cc1O`: -3.7% (inactive); `O=C(COC(=O)C1(c2ccc(F)cc2)CCCC1)N1CCNC1=O`: 0.5% (inactive). As for `C=Cc1ccc(C(=O)N2CCCC(CCC(=O)N3CCN(c4ccccn4)CC3)C2)cc1` (centres undefined), the survival enhancement is -0.4% (inactive). Then `COc1ccccc1CCNC(=O)c1cnccn1`, with 0.7% (inactive); and `CCOC(=O)c1c(C)[nH]c(C(=O)NCCN2CCOCC2)c1C`, with -0.1% (inactive).

In the case of `CCOc1ccc(OCC)c(NC(=O)C(NS(=O)(=O)c2ccc3c(c2)oc(=O)n3C)C(C)C)c1` (centres undefined), the survival enhancement was -3.4% (inactive).

`COC(=O)CCSc1nccn1Cc1ccccc1`: the survival enhancement was 0.7% (inactive).

On to `CCN(CC)C(=O)Oc1ccc(OC(=O)N(CC)CC)cc1`, for which the survival enhancement is -2.3% (inactive). Next, `O=C(Nc1ccccc1N1CCCC1)c1ccc(F)c(S(=O)(=O)N2CCOCC2)c1`: -0.3% (inactive). As to `COc1ccc(-c2cc(C(F)(F)F)n3nc(C(=O)N4CCOCC4)c(Cl)c3n2)cc1`, the survival enhancement is 3.2% (inactive). As for `O=C1CCC[C@@H]2CC(N3CCCCC3)C[C@@H]3CCN1[C@H]23` (some centres undefined), the survival enhancement is -1.2% (inactive). Then `O=C(NN=Cc1ccccc1O)C(=O)NN=Cc1ccccc1O`, with -1.8% (inactive); and `CC(C)(C)NC(=O)Cn1nnc(-c2ccccc2Cl)n1`, with 1% (inactive); and `C/C(=N\Nc1cccc(C(=O)O)c1)c1ccc2c(c1)Nc1ccccc1S2`, with -0.6% (inactive). Next, `CCCCN1C(=O)CC(N2CCOCC2)C1=O` (centres undefined): 1.8% (inactive). Consider `COCCNC(=S)c1ccc(OC)cc1`, for which the survival enhancement was 5.9% (inactive). Next, `CCOC(=O)C1=CCC2C(=O)N(Cc3ccccc3)C(=O)C12` (centres undefined): -0.2% (inactive); `CC(=O)c1ccccc1NC(=O)COC(=O)C1COc2ccccc2O1` (centres undefined): -0.2% (inactive).

For `Cc1nc(CNS(=O)(=O)c2ccc(Oc3ccccc3)cc2)cs1`, the survival enhancement is -0.6% (inactive). Take `O=C(Nc1nc(-c2ccncc2)cs1)C1COc2ccccc2O1` (centres undefined): the survival enhancement was 103% (active). Then `C/C(=N\NS(=O)(=O)c1ccccc1)c1c(O)cc(C)oc1=O`, with -0.4% (inactive); and `Cc1cccc(C(=O)Nc2ccccc2C(=O)NCc2cccnc2)c1`, with 7.7% (inactive).

Turning to `O=C(Nc1cccnc1)c1ccc(Cl)cc1[N+](=O)[O-]`, the survival enhancement is -1.2% (inactive). Then `O=C(O)c1ccc(NS(=O)(=O)c2ccc3c(c2)C(=O)c2cc(S(=O)(=O)Nc4ccc(C(=O)O)cc4)ccc2-3)cc1`, with 4.4% (inactive). Then `CCn1c(=S)sc2c(=O)n(CC(=O)Nc3cccc(Br)c3)c(C)nc21`, with -0.2% (inactive). Then `COc1ccc(C(C#N)(CC(=O)O)c2cnccn2)cc1OC` (centres undefined), with 27% (active); and `Cn1c(=O)c2c(nc(Br)n2CCSc2nc3ccccc3o2)n(C)c1=O`, with 1.6% (inactive). Take `C[n+]1ccccc1C1CCCC/C1=N\Nc1ccc([N+](=O)[O-])cc1[N+](=O)[O-]` (centres undefined): the survival enhancement is -1.7% (inactive). With `COc1ccc(S(=O)(=O)N(CCCN2CCCC2=O)Cc2cc3c(C)ccc(C)c3[nH]c2=O)cc1`, the survival enhancement is -2.2% (inactive). Next, `Cc1cc2cc3c(cc2nc1SCC(=O)Nc1c(C)cccc1C)CCC3`: -1.9% (inactive); `CCCCN(CCCC)C(=O)CCS(=O)(=O)c1ccc2c(c1)n(C)c(=O)c(=O)n2C`: 2.7% (inactive). Next, `COCc1cc(C)nc2sc3c(=O)n(-c4cccc5ccccc45)nnc3c12`: 4.5% (inactive). Then `CCc1nc2ccc(C(=O)N3CCN(S(=O)(=O)CC)CC3)cn2c1N(C=O)CCC(C)C`, with 0.9% (inactive).

For the molecule `COc1ccc2c(c1)c(=O)c(C(=O)c1ccc(Cl)cc1)cn2CC(=O)Nc1ccc(F)cc1`, the survival enhancement is 35.8% (active). Then `COc1ccc(-n2nnnc2SCc2nc(N)nc(N3CCOCC3)n2)cc1`, with -2.1% (inactive). Next, `CN(Cc1ccc(F)cc1)C(=O)COc1ccc2ccccc2c1`: -0.4% (inactive). Next, `Cc1noc(C)c1NC(=O)Nc1ccc2c(c1)C(=O)N([C@H](C)CO)C[C@H](C)[C@@H](CN(C)C(=O)Nc1ccc(C(F)(F)F)cc1)O2`: -1.8% (inactive); `COc1cccc(CNC(=O)CN2C(=O)NC(Cc3ccccc3)(c3ccccc3)C2=O)c1` (centres undefined): -1.1% (inactive); `COC(=O)C1=C(C)N(C)C(=S)NC1c1cc(OC)ccc1OC` (centres undefined): -1.1% (inactive).

In the case of `CC1CCCC(NC(=O)COC(=O)c2ccccc2C(=O)N(C)C2CCCCC2)C1C` (centres undefined), the survival enhancement was 0.8% (inactive). Consider `Cc1ccc(C(=O)N/C(=C\c2ccco2)C(=O)NC2CCS(=O)(=O)C2)cc1` (centres undefined), for which the survival enhancement was -0.5% (inactive). Then `C=CCSc1nc(Cc2ccc(Cl)cc2)nc2ccccc12`, with -1.7% (inactive); and `Cc1cc(=O)n2nc(N3CCCC(C(=O)NCCC4=CCCCC4)C3)sc2n1` (centres undefined), with 1.7% (inactive). Next, `COCCC(=O)N1CCC(Oc2ccc(C(=O)NCc3ccon3)cc2)CC1`: -0.4% (inactive); `COc1ccc(Cl)cc1NC(=O)[C@@H]1CCCN1C(=O)c1cccs1`: 1.2% (inactive). Then `O=C(CNCCC1=CCCCC1)Nc1ccccc1N1CCCCCC1`, with -0.7% (inactive).

Take `Cc1nc(C(F)(F)F)ccc1C(=O)N1CCC1(C)C(=O)NS(=O)(=O)c1ccc(F)cc1F` (centres undefined): the survival enhancement was -1.2% (inactive). Then `COC(=O)C1=C(C)N(C)C(C)=C(C(=O)OC)C1c1cccc(Br)c1`, with 19.8% (active); and `O=C(CCCN1C(=O)c2ccccc2C1=O)Oc1ccc(Cl)cc1`, with 3.7% (inactive); and `O=C(NCc1ccccc1CN1CCCC1)c1cccc(S(=O)(=O)Nc2ccc(F)cc2)c1`, with -0.3% (inactive). Then `CC1CCCCC1NC(=O)Cn1c(=O)cnc2ccccc21` (centres undefined), with -0.7% (inactive); and `O=C(Nc1ccc(N2CCN(C(=O)c3ccccc3)CC2)c(Cl)c1)c1ncn[nH]1`, with 0.4% (inactive); and `COc1cc(OC)cc(-c2c(C#Cc3ccsc3)c3cc(-c4ccc(SC)cc4)ccc3n2C)c1`, with 1.4% (inactive).

For `O=C(NCc1ccccc1)C1=C[C@@H](c2ccccc2)C[C@@H](OCCCCO)O1`, the survival enhancement is -2.5% (inactive). Next, `Cc1cccc(-n2c(SCC(N)=O)nc3c(c2=O)C2(CCCCC2)Cc2ccccc2-3)c1`: -2.5% (inactive); `COc1ccccc1P(=O)(c1ccccc1)c1ccccc1NC(C)=O` (centres undefined): -0.7% (inactive); `CCc1nc2ccccc2n(CCOCCOCCn2c(=O)c(CC)nc3ccccc32)c1=O`: 2.6% (inactive). `CCn1c2c(c3ccc(OC)cc31)CCCC2=O`: the survival enhancement is 0.7% (inactive). With `COC(=O)C1=NNC2(c3ccc(C)cc3)C(=O)N(c3cccc(C)c3C)C(=O)C12` (centres undefined), the survival enhancement was 1.4% (inactive).

Take `O=C(O)c1ccc([N+](=O)[O-])cc1Sc1ccsc1`: the survival enhancement was 6.3% (inactive).

As to `Cc1ccc(S(=O)(=O)N2CCN(C(=O)COC(=O)/C=C/c3cccc(Cl)c3)CC2)c(C)c1`, the survival enhancement is -0.9% (inactive).

Regarding `COc1cc(C(=O)NC(=S)NCc2ccco2)cc(OC)c1OC`, the survival enhancement was -1.8% (inactive). `COc1ccc(C(=O)CSc2nnc(NC(=O)C3CC(=O)N(c4cccc(OC)c4)C3)s2)cc1` (centres undefined): the survival enhancement was 0.9% (inactive). Then `CCCS(=O)(=O)Nc1c(C(=O)O)[nH]c2ccccc12`, with 0.3% (inactive); and `CCN(CC)S(=O)(=O)c1ccc(N2CCCC2)c(NS(=O)(=O)c2cccs2)c1`, with 0.5% (inactive).

With `CCN(CC)c1ccc(C(=O)c2cnc(/N=C/N(C)C)s2)cc1`, the survival enhancement was -0.3% (inactive). Next, `O=C(COC(=O)Cn1cnc2ccccc2c1=O)NCC12CC3CC(CC(C3)C1)C2`: -0.2% (inactive). Then `N#Cc1ccccc1Sc1ccccc1C(=O)OCC(=O)NC1CCCCC1`, with 1% (inactive); and `C=CCn1c(C23CC4CC(CC(C4)C2)C3)n[nH]c1=S`, with -0.3% (inactive). Then `CC(=O)NNC1=Nc2ccccc2N(C)C(C)C1` (centres undefined), with -0.5% (inactive); and `COc1cccc(OC)c1C(=O)Nc1ccc(Cc2ccncc2)cc1`, with 0.6% (inactive); and `CC[C@H]1OC(=O)[C@H](C)[C@@H](O[C@H]2C[C@@](C)(OC)[C@@H](O)[C@H](C)O2)[C@H](C)[C@@H](O[C@@H]2O[C@H](C)C[C@H](N(C)C)[C@H]2O)[C@](C)(O)C[C@@H](C)[C@@H]2N[C@@H](COCCOC)O[C@H]([C@H]2C)[C@]1(C)O`, with 1.7% (inactive). Turning to `O=C(c1ccc(F)cc1)c1cn(Cc2ccc(F)cc2)c2cc3c(cc2c1=O)OCCO3`, the survival enhancement is -1.1% (inactive).

For `CCCOC(=O)CC1C(=O)NCCN1Cc1ccc(F)cc1` (centres undefined), the survival enhancement was 0.4% (inactive). Then `CCN(CC(=O)Nc1ccc(Cl)c(S(=O)(=O)N(C)C)c1)Cc1nc2ccccc2c(=O)[nH]1`, with -0.1% (inactive).
